A selection: hits, their analogues and other compounds. The true share with any hit is near 2.3%.
ANO1 activ: activates or potentiates the mouse TMEM16A chloride channel; B-score at 10 µM; actives 0.3% (n = 340,000); HEK293 TMEM16A/YFP-H148Q/I152L, iodide quench fluorescence; hits give low values; Q8BHY3;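 active = fluorescence-ratio B-score plate-corrected deviation score at least 3 library SD below zero, with starting fluorescence score within 5 deviations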;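 also: channel opened by trigger with iodide after compound preincubation; score built on the fluorescence ratio of max minus min over baseline; more negative score means more quench and so TMEM16A activation or potentiation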
CHT inh: inhibits the human high affinity choline transporter; Q9GZV3; CHT-expressing cells, membrane potential dye, choline response; hits give low values; B-score at 10 µM; actives 0.86% (n = 310,000); AID 488975;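 active = B-score over 3 SD under the library average, and starting fluorescence ratio not unusually high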;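 also: choline stimulus applied at its EC90 after an EC20 pre-addition; B-score computed on integrated fluorescence ratio after choline addition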
Target sequence (Q9GZV3 whole entry, looked up): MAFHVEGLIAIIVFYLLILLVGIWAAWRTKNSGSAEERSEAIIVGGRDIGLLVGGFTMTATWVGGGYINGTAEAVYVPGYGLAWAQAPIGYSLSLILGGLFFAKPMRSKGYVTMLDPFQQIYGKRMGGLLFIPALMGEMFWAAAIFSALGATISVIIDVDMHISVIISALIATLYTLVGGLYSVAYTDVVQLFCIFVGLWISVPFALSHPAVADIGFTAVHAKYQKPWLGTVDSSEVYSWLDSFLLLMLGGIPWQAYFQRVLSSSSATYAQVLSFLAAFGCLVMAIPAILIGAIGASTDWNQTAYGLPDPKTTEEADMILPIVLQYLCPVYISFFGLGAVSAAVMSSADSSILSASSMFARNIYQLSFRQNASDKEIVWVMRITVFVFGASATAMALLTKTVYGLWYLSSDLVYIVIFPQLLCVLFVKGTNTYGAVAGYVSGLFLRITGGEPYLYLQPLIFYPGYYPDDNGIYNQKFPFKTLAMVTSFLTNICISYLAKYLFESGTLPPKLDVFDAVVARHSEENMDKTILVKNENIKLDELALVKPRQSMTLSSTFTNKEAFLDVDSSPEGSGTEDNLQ
TMEM16A inh: blocks the mouse calcium-activated chloride channel TMEM16A. Q8BHY3. HEK293 TMEM16A/YFP iodide influx fluorescence, ionomycin. normalized B-score (activity score, 25-100; higher = stronger inhibition) at 10 µM. actives 1.2% (n = 310,000). AID 588511;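 active = ratio plate-corrected score three or more library SD toward inhibition, starting fluorescence score within five deviations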;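 also: score derived from kinetic fluorescence span divided by baseline fluorescence per well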
CHT allo act: human CHT allosteric activation; CHT-expressing cells, membrane potential dye, choline EC20; hits give high values; LV-AA mutant CHT in HEK293 cells; B-score at 10 µM; actives 0.49% (n = 310,000); AID 488977;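 active = initial fluorescence not abnormally high and integrated response B-score, plate-corrected, over 3 SD above library mean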
CHT activ conf: confirmation of human choline transporter (CHT) activators. shares compounds with CHT allo act. AID 504833. CHT-expressing cells, membrane potential dye fluorescence (FDSS); % of choline EC20–EC90 response window; HEK293 expressing CHT LV-AA mutant; choline added at its EC20. activation, % at 10 µM. actives 91% (n = 2,500);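 active = primary screen active, with duplicate mean activation above negative control mean plus 3 SD, cut at about 11% in these data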
HEK293 MP dye: CHT activator counter-screen hit in parental HEK293 cells; shares compounds with CHT allo act; membrane potential dye fluorescence (FDSS); measured after EC20 choline addition; ratio readout change at 10 µM, hits read low; actives 62% (n = 2,500); AID 623908;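 active = duplicate-averaged ratio beyond 3 SD from buffer wells, up or down, though filed actives are nearly all decreases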
Active calls of the source: *; i = inactive; / = no result shown.

SMILES | ANO1 activ | CHT inh | TMEM16A inh | CHT allo act | CHT activ conf | HEK293 MP dye
CCCOc1cccc(NC(=O)c2c(-c3ccccc3)noc2C)c1 | i | i | i | i | / | /
COc1ccc(-n2c(-c3ccc(Cl)cc3)c[n+]3c2CCCCC3)cc1 | i | i | i | 12* | 44* | i
CC(=O)c1ccc(NC(=S)N2c3ccccc3CC2C)cc1 (stereo not given) | i | i | i | i | / | /
CC1(C)Cc2c(sc3c2C(=O)N(c2ccccc2)C2=NCCN23)CS1 | i | i | i | i | / | /
CC1CCC(=O)N(CCOc2ccccc2)CC1 (stereo not given) | i | i | i | i | / | /
O=C(OCC(=O)N(CCc1ccccc1)Cc1ccccc1)c1ccccc1O | i | i | i | 6.5* | 38* | i
CCN(CC)CCCNc1cc(C)nc2cc(-c3cccs3)nn12 | i | i | i | 9.1* | 62* | -84*
Cn1c(=O)c(=O)n(C)c2cc(N3CCCC3)c(NS(=O)(=O)c3ccc(Cl)cc3)cc21 | i | i | i | 6.6* | 55* | -55*
O=C(c1ccc(CS(=O)c2ccccc2Cl)o1)N1CCN(c2ccccc2)CC1 (stereo not given) | i | i | i | 6.4* | 17* | i
CCCCn1nc2cc(C(=O)NCCc3ccc(C)cc3)ccc2c1OCC | i | i | i | i | / | /
CCCCCC(=O)Cc1cc(O)cc2c1C(=O)Oc1cc(O)c(C(=O)O)c(CCCCC)c1O2 | / | i | 25* | i | 30* | -50*
COc1ccc(NC(=S)NC(=O)c2cncc(Br)c2)cc1 | i | i | i | i | / | /
CCn1cc(C(=O)OC)c(=O)c2ccc(C)nc21 | i | i | i | 12* | 79* | -75*
C/C(N)=C(/C#N)C(=O)COC(=O)CC12CC3CC(CC(C3)C1)C2 | i | i | i | i | / | /
CC1(C)CC2CC(C)(CN2/C=N/c2sc3c(c2C#N)CC(C)(C)NC3(C)C)C1 (stereo not given) | i | i | i | 8* | 35* | i
CCOC(=O)N1CCN(c2cc(NCCC(=O)O)c3c4c(onc24)-c2ccccc2C3=O)CC1 | -12* | i | i | i | 26* | -60*
COc1ccc(CNc2ccc3c(c2)nc(C)n3C)cc1OC | i | i | i | 6.6* | 26* | -48*
O=C(COc1ccc2c(c1)oc(=O)c1ccccc12)NCC1CCC(C(=O)O)CC1 (stereo not given) | i | i | i | 6.3* | 32* | -20*
Cc1ccc(C(c2nnnn2C(C)(C)C)N2CCN(C3CCCC3)CC2)cc1 (stereo not given) | i | i | i | i | / | /
CN1C(=O)CS/C1=N\NC(=O)COc1cccc2cccnc12 | i | i | i | 6.6* | 48* | -56*
CC1(C)CC(N2CCCC2)=CC(=[N+]2CCCCCC2)C1 | i | i | i | 8.6* | 54* | i
COc1ccc(NS(=O)(=O)c2cccc(C(=O)N(C)Cc3ccc(SC)cc3)c2)cc1 | i | i | i | i | / | /
Cc1cc(C)c(C#N)c(N2CCN(c3ccc(F)cc3)CC2)n1 | i | i | i | i | / | /
CCc1cc2c(N3CCN(c4ccccc4)CC3)ncnc2s1 | i | i | 25* | i | 16* | i
O=C(O)C1C2CCC(O2)C1C(=O)Nc1ccc(Br)cc1F (stereo not given) | i | i | i | i | / | /
Cc1cc(C)n2nc(C(=O)N/N=C/c3ccc(O)cc3)nc2n1 | i | i | i | 6.5* | 30* | -24*
CC(C)COc1ccc(C(=S)N2CCCC2)cc1 | i | i | i | i | / | /
Cc1cccc(C)c1OCC(=O)Nc1ccc(NC(=O)c2ccco2)cc1 | i | i | i | i | / | /
O=C1N(Cc2cccc(Cl)c2)C[C@@H]2C[C@@H](c3ccsc3)N3CCC[C@@]123 | i | i | i | i | 28* | i

Bioassay records as filed in PubChem BioAssay.
